ChEMBL document CHEMBL5308504, “Tm Shift (DSF) assay results for EUbOPEN Chemogenomics Library” (2023)
Values joined by “and” are separate entries in the source; they are usually repeats but may differ in a detail not shown here. Identical values can stand only once.

Biological target: T1, Aurora kinase A (Homo sapiens) (UniProt O14965)
T1 sequence (whole entry): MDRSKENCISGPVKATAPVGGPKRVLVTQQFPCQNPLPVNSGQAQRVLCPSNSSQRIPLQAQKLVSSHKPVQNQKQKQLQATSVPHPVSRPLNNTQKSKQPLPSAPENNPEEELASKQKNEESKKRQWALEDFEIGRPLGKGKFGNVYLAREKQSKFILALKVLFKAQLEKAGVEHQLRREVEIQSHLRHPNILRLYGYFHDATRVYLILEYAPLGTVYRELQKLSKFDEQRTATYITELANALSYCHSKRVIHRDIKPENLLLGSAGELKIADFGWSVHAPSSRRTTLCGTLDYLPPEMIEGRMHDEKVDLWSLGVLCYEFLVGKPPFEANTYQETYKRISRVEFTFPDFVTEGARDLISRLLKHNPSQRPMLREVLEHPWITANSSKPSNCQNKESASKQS
Details: Compound concentration 20.0 uM, Protein concentration 2.0 uM, Result type QC Liability

SMILES | ΔTm
O=C1Nc2ccc(I)cc2/C1=C/c1cc(Br)c(O)c(Br)c1 | -0.27 °C
Cc1cc2ncnn2cc1Nc1ncc2c(n1)n(C1CCOCC1)c(=O)n2C | 0.06 °C
CNc1oc(-c2cccc3ccccc23)nc1C#N | 0.57 °C
COc1ccc(CSc2nnc(-c3ccc4ncsc4c3)o2)cc1C(F)(F)F | 1.22 °C
CC(C)C(=O)N1CCC(c2cn(C)c3ncc(NC(=O)c4cccc(C#N)c4)c(C(F)(F)F)c23)CC1 | -0.71 °C
COCCN1CCN(CCn2ccc(Nc3ncc4c(n3)-c3c(nn(C)c3-c3ccccc3)C[C@H]4C)n2)CC1 | 2.79 °C
N#C/C(=C\c1ccc(O)c(O)c1)C(=O)OCCc1cccs1 | 4.16 °C
CC(=O)N(CCN(C)C)c1ccc(N/C(=C2\C(=O)Nc3cc(Cl)ccc32)c2ccccc2)cn1 | 7.54 °C
Cc1nc(-c2ccc(C(F)(F)F)cc2)sc1C(=O)NCc1ccc(OC(C)(C)C(=O)O)cc1 | 0.59 °C
CC(C)N(CCCCOCC(=O)O)c1cnc(-c2ccccc2)c(-c2ccccc2)n1 | -1.44 °C
FC(F)c1cncc(-c2ccc3ncc4nnc(C5=CCCOCC5)n4c3c2)c1 | 1.62 °C
CC(C)c1cnc(NC(=O)Cc2ccccc2)s1 | -0.53 °C
CCCCOc1c(C(=O)c2c(F)cc(C)cc2F)c[nH]c2nncc1-2 | 0.96 °C
CCN1C(=O)c2cc(C)ccc2N(C)c2ncccc21 | 0.08 °C
CCOCCn1cc(C(=O)Nc2ccc(-n3nc(-c4cccnc4)cc3C(F)(F)F)cn2)ccc1=O | 0.16 °C
CC#CCC(C)[C@H](O)/C=C/[C@@H]1[C@H]2C/C(=C/CCCC(=O)O)C[C@H]2C[C@H]1O (some centres undefined) | -0.07 °C
COc1ccc(S(=O)(=O)N2CCOCC2)cc1Nc1ccc2c(n1)N(C1CCOCC1)[C@H](C)C(=O)N2C | 0.03 °C
CC1CN(CC(=O)N2CC(C)(C)c3nc(CO)c(Cc4ccc(F)cc4)cc32)C(CN2CCOCC2C)CN1 (centres undefined) | -1.32 °C
O=C(O)CCCc1cc2cc(Cl)ccc2n1S(=O)(=O)c1ccc2ncsc2c1 | -0.83 °C
O=S(=O)(Nc1ccc(C(O)(C(F)(F)F)C(F)(F)F)cc1)c1cccs1 | 0.57 °C

SMILES | ΔTm
COC(=O)Nc1nc2c(s1)-c1c(c(-c3cccnc3)nn1-c1ccc(C3(N(C)C)CC3)cc1)CC2 | -0.79 °C
COc1ccccc1S(=O)(=O)Nc1ccc2c(c1)CN(C)C(=O)N2 | -0.1 °C
CC(C)(C)OC(=O)CN(Cc1ccc(Cl)cc1)Cc1ccc([N+](=O)[O-])s1 | -1.37 °C
COc1c(OCCCN2CCOCC2)ccc2c1N=C(NC(=O)c1cnc(N)nc1)N1CCN=C21 | -0.67 °C
COCCc1ccc(-c2c(C)nc3c(N4CCOCC4)ccnn23)cn1 | 0.4 °C
COc1cc(OC)cc(-c2cc3cnc(N)nc3nc2NC(=O)NC(C)(C)C)c1 | -0.29 °C and 1.1 °C
COCCNC1CCC(Nc2cc(-c3csc(NCC4(C#N)CCOCC4)n3)c(Cl)cn2)CC1 (centres undefined) | 1.44 °C
Cc1cc(-c2ccnc(Nc3cnn(C)c3)n2)ccc1CNC(=O)N1CC(OC(C)C)C1 | 8.06 °C
COCCCS(=O)(=O)c1cc(C)c(-c2ccc(F)c3c2CC[C@H]3Oc2ccc3c(c2)OC[C@H]3CC(=O)O)c(C)c1 | -0.86 °C
COc1cc2nc([C@@H]3CCCS(=O)(=O)C3)n(C)c2cc1NC(=O)c1cccc(C(C)(F)F)n1 | 1.82 °C
CN1C(=O)Cc2ccc(-c3ccc(C[C@@H](C#N)NC(=O)[C@@H]4N[C@H]5CC[C@@H]4C5)c(F)c3)cc21 | -0.07 °C
CCN(C(=O)c1cc(F)ccc1Oc1cncnc1N1CC2(CCN(C[C@H]3CC[C@H](NS(=O)(=O)CC)CC3)CC2)C1)C(C)C | -1.01 °C
CC(C)(C)c1cc(NC(=O)c2csc(Nc3ccccn3)n2)no1 | 1.27 °C
O=C(Nc1cccc(C(F)(F)F)c1)c1cccc(-n2cc(-c3ccco3)nn2)c1 | -2.64 °C
CNC(=O)c1ccc2c(c1)ncn2-c1ccc(CC(=O)OC(C)(C)C)cc1 | 0.99 °C
CNC(=O)c1cc(C(=O)N[C@H]2[C@@H]3COC[C@@H]32)cc2c1O[C@H](CF)[C@H]2c1ccccc1 | 0.31 °C
CN(C)c1ccc(-c2cc3ncccc3c(OCCCCO)n2)cc1 | 8.85 °C
O=C(NC[C@@H]1[C@H]2CN(C(=O)OCc3cc(C(F)(F)F)cc(C(F)(F)F)c3)C[C@@H]12)c1ccc2[nH]nnc2c1 | 0.61 °C
COc1cc(-c2cncc(-c3ccc(N4CCN(C(C)C)CC4)cc3)c2C)cc(F)c1C(N)=O | -0.31 °C
